Measurements reported in PubChem BioAssay (NCI).
The panel holds about 83,000 compounds, 20% with a hit somewhere; the sample as a whole holds those more often.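 How to read the values: 0–100, growth inhibition (40 = 60% inhibited); 0, no net growth; -100 to 0, cell death (-40 = 40% of starting cells died; -100 = all dead).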 Unmarked numbers belong to inactive results. Activity calls are given as the source filed them. Rule for the calls: active = growth percent below 10; inactive = the rest.

Key:
Experiment in all cases: NCI-60 one-dose screen, 48 h (100 = growth as untreated, 0 = no growth, -100 = all killed)
Conditions in all cases: 10 µM unless noted
NCI-H23 lung = tested on: NCI-H23 lung
NCI-H226 lung = tested on: NCI-H226 lung
NCI-H322M lung = tested on: NCI-H322M lung
HOP-62 NSCLC = tested on: HOP-62 NSCLC
NCI-H460 lung = tested on: NCI-H460 lung
HOP-92 NSCLC = tested on: HOP-92 NSCLC
NCI-H522 lung = tested on: NCI-H522 lung
A549/ATCC NSCLC = tested on: A549/ATCC NSCLC
786-0 renal = tested on: 786-0 renal
COLO 205 colon = tested on: COLO 205 colon

Structure (SMILES)	growth (NCI-H23 lung)	growth (NCI-H226 lung)	growth (NCI-H322M lung)	growth (HOP-62 NSCLC)	growth (NCI-H460 lung)	growth (HOP-92 NSCLC)	growth (NCI-H522 lung)	growth (A549/ATCC NSCLC)	growth (786-0 renal)	growth (COLO 205 colon)
CN1CCN(CCCNc2nccc(-c3c(-c4ccc(F)c(O)c4)nc4sccn34)n2)S1(=O)=O	94.2%	105%	115%	104%	101%	70.7%	74.4%	103%	126%	29.8%
CC[C@H](C)[C@@H]1NC(=O)[C@H](Cc2ccc(O)cc2)N(C)C(=O)[C@H](Cc2ccccc2)NC(=O)CN(C)C(=O)[C@@H]2CCCN2C(=O)[C@@H](Cc2ccccc2)N(C)C(=O)[C@H](CC(C)C)NC1=O	-15.1% (active)	-8.47% (active)	-20.2% (active)	0.573% (active)	-26.5% (active)	-3.08% (active)	0.571% (active)	2.11% (active)	10.6%	-25.1% (active)
OC(c1ccccc1)c1ccccn1 (stereo not given)	107%	97.8%	102%	104%	107%	94.4%	84.6%	77.1%	97.2%	108%
O=C(Nc1ccc(Cl)cc1)Nc1ccc(Cl)c(Cl)c1	-54.2% (active)	16.3%	23.7%	40.8%	-9.05% (active)	4.68% (active)	0.643% (active)	12.6%	39.1%	-2.8% (active)
NS(=O)(=O)c1cccc(NC(=O)C(=O)C2C(=O)Nc3ccccc32)c1 (stereo not given)	95.3%	95.9%	121%	90.2%	106%	74.6%	102%	103%	114%	123%
COc1cc(Nc2cc(O)c3c(=O)cc(-c4ccccc4)oc3c2)cc(OC)c1	35.9%	67.7%	44.1%	35.5%	7.62% (active)	79.5%	-35.3% (active)	25.9%	45.4%	48.4%
COc1cc(NCC(O)CN(CC(C)C)C2CCCC2)c2ncccc2c1 (stereo not given)	77.6%	94.3%	110%	86.5%	89.4%	73.8%	70.6%	66.1%	89.3%	97%
CC1(C)CC[C@]2(C(=O)NCC#CCN3CCOCC3)CC[C@]3(C)C(=CC[C@@H]4[C@@]5(C)Cc6c([nH]c7ccccc67)C(C)(C)[C@@H]5CC[C@]43C)[C@@H]2C1	95.9%	95.1%	96.1%	98.1%	90.1%	79.8%	85.2%	72%	92.7%	30.5%
NC(=S)N/N=C(\c1ccc(Cl)cc1)C1CC1	89.7%	74.7%	88%	80.1%	102%	97.2%	97.3%	92.5%	105%	92.6%
CCCCOc1ccc(/C=N/Nc2cc(C)nc3ccc(Cl)cc23)cc1	60%	88.9%	51.6%	27.1%	-62.8% (active)	68.7%	-25.4% (active)	10.1%	-80.9% (active)	-66.6% (active)
O=C(CN1CCOCC1)Nc1ccc2ncnc(Nc3ccc(OCc4cccc(F)c4)c(Cl)c3)c2c1	89.6%	85.1%	20.9%	84.5%	67.5%	60%	25.2%	49.9%	66.2%	66.7%
O=C(N=Nc1c(O)[nH]c2ccc(F)cc12)c1cc2ccccc2[nH]1	97.4%	94.6%	94.4%	94.5%	100%	96.4%	77.8%	91.3%	97.3%	117%
CC(=O)[C@@H]1CC[C@]2(C(N)=O)CC[C@]3(C)[C@H](CC[C@@H]4[C@@]5(C)CCC(=O)C(C)(C)[C@@H]5CC[C@]43C)[C@@H]12	95.1%	102%	99.3%	92%	101%	103%	87.2%	96.3%	89.6%	102%
COc1cc(-c2nc3sccn3c2-c2ccnc(NCCNS(=O)(=O)c3ccc(F)cc3)n2)ccc1F	13%	3.23% (active)	29.7%	32.3%	13.6%	18.8%	-6.6% (active)	5.95% (active)	30.9%	5.45% (active)
CC(C)[N+](C)(CCOC(COc1ccccc1)COc1ccccc1)C(C)C	84.1%	91.2%	101%	98.6%	106%	72.2%	68%	92.5%	102%	67.9%
COc1cccc(CCC(=O)c2cc3c(N)c(C(=O)Nc4ccccc4)sc3nc2C)c1	67.9%	71.5%	52.7%	45.1%	11.7%	74.2%	37.5%	39.6%	50.2%	37.1%
Cn1ncc2c(Nc3ccccc3Cl)nc(Cl)nc21	100%	88.4%	87.3%	98.2%	114%	72.8%	40.5%	103%	103%	127%
Cc1ccc(C2C3CC4CCCCC4N3[C@@]3(C(=O)Nc4cc(Cl)ccc43)C2C(=O)c2nc3ccccc3[nH]2)cc1 (stereo not given in full)	57.8%	62.7%	63.3%	66.5%	15.9%	44.1%	54%	31.1%	35.2%	30.6%
CCCCCCOc1ccc(/C=N/Nc2cc(C)nc3ccc(Br)cc23)cc1	14%	71.1%	-73.7% (active)	-65.4% (active)	-72% (active)	34.5%	-61.4% (active)	-59.5% (active)	-87.7% (active)	-51.8% (active)
COc1cccc(CCC(=O)c2cc3c(N)c(C(=O)Nc4cccc(Cl)c4C)sc3nc2C)c1	37.4%	45.7%	43.6%	36.4%	7.76% (active)	48%	12.1%	27.3%	25.9%	7.16% (active)
COc1cc(/C=C/C(=O)c2ccc(Nc3ncnc4ccccc34)cc2)cc(OC)c1	72%	80.2%	76%	139%	81.4%	87.3%	71.4%	41.2%	52.1%	151%
O=C(NNc1nc(Cl)nc(N2CCN(C(c3ccccc3)c3ccccc3)CC2)n1)c1ccccc1	-9.53% (active)	48%	32%	47.6%	86.3%	52.2%	-68.3% (active)	98.7%	70.5%	24.1%
COc1ccc(C(=O)/C=C/c2cn(Cc3ccc(Cl)cc3)c3ccccc23)cc1	87.5%	55.1%	79.5%	58.9%	11.8%	77.3%	26.5%	57.2%	26.9%	62.9%
COc1ccc(C(=O)c2cc3c(N)c(C(=O)Nc4cccc(Br)c4C)sc3nc2C)cc1	27.4%	45.6%	52.6%	28.8%	5.88% (active)	13.6%	-27.4% (active)	17.4%	26.2%	-40% (active)
Brc1ccc(C2CC(c3cccc(Nc4ccncc4)c3)=NN2c2ccccc2)cc1 (stereo not given)	85.6%	95%	87.3%	77.2%	0.717% (active)	62.5%	87.4%	54.7%	90.2%	0.175% (active)
Cc1c(C2=CCCCC2)c2ccccn2c1C(=O)c1cccc(S(=O)(=O)N2CCOCC2)c1	75.6%	93.2%	80.7%	70%	92.7%	53.9%	68.1%	69.4%	51%	102%
